# Experimental data taken from PubChem BioAssay (EPA / NIEHS).
# Active and inactive are the calls of the source. Rule for the calls: active = hit-call score of the fitted dose curve at least 0.9, where 1 is the maximum; inactive = score below 0.9.
# Read-out: Transforming growth factor beta 1 (TGFb1), TGFB1 (gene 7040)
# Test: BSK_BE3C_TGFb1: BioMAP Diversity Plus: BE3C Assay for Transforming growth factor beta 1 (TGFb1) Biomarker Activity (AID 2283036)
# Settings: primary human bronchial epithelial cells; actives raise or lower the signal
# Method: BSK_BE3C is a cell-based, multiplexed-readout assay that uses bronchial epithelial cell, a human lung primary cell, with measurements taken at 24 hours after chemical dosing in a 96-well plate.BSK_BE3C_TGFb1 is an assay component measured in the BSK_BE3C assay. It measures TGF-b1 antibody related to regulation of gene expression using ELISA technology.Data from the assay component BSK_BE3C_TGFb1 was analyzed into 1 assay endpoint. This assay endpoint, BSK_BE3C_TGFb1, was analyzed with bidirectional fitting relative to DMSO as the negative control and baseline of activity. Using a type of binding reporter, gain or loss-of-signal activity can be used to understand changes in the signaling as they relate to the gene TGFB1. Furthermore, this assay endpoint can be referred to as a primary readout, because this assay has produced multiple assay endpoints where this one serves a signaling function. To generalize the intended target to other relatable targets, this assay endpoint is annotated to the growth factor intended target family, where the subfamily is transforming growth factor beta.
# The levels of cell surface (or secreted, indicated by the prefix "s") biomarker endpoints were measured by ELISA. Overt cytotoxicity to cells in confluent adherent cultures (all systems other than the BT system) was assessed by measuring total protein levels using sulforhodamine B (SRB) staining in parallel cultures at the time of biomarker measurements, indicated as SRB endpoints. For proliferation assays for adherent cell types, individual cell types are cultured at sub-confluence and relative cell numbers quantified by SRB staining at time points optimized for each system (48 h: 3C and CASM3C systems; 72 h: BT and HDF3CGF systems; 96 h: SAg system). SRB was performed by staining cells with 0.1% SRB after fixation with 10% TCA and reading wells at 560 nm.Viability and proliferation of PBMC (T cells) was quantified by Alamar Blue reduction for the SAg and BT systems. For PBMC viability (referred to as PBMC Cytotoxicity within the assay endpoint names), cells were plated (75,000/well in a 96-well plate) and then chemical samples added for 1 h before addition of activators, SEB and TSST-1 (20 ng/mL final concentration each). Cells were incubated for 90 h. Then, Alamar Blue (20 uL/well) (Invitrogen, Cat DAL1100) was added for 6 h, and the plates were read with a fluorescence microplate reader at 546/580 nm (excitation/emission). For PBMC proliferation, cells were plated and activated as above but incubated for only 16 h prior to addition of Alamar Blue. Plates were read after 6 h.
Structure (SMILES),outcome,AC50
COc1ccc(CCN2CCC(Nc3nc4ccccc4n3Cc3ccc(F)cc3)CC2)cc1,inactive,–
CCCCN(CCCC)C(=O)N(CCCC)CCCC,–,5.38 µM (active)
CSCCC=O,inactive,–
C[C@@H]1CCN(C(=O)[C@H](CCCN=C(N)N)NS(=O)(=O)c2cccc3c2NC[C@H](C)C3)[C@@H](C(=O)O)C1,inactive,–
CC(C=O)Cc1ccc(C(C)(C)C)cc1 (centres undefined),inactive,–
CC=Cc1ccc(OCC)c(O)c1,inactive,–
C=C(C)[C@H]1CC=C(C)C(=O)C1,inactive,–
Oc1c(Cl)cc(Cl)c(Cl)c1Cc1c(O)c(Cl)cc(Cl)c1Cl,inactive,–
CC(C)(N=C=O)c1cccc(C(C)(C)N=C=O)c1,inactive,–
CC(C)(C)CC(C)(C)c1ccc(OCCOCC[N+](C)(C)Cc2ccccc2)cc1,inactive,–
CCN(CC)C(=O)N(CC)CC,inactive,–
c1ccc2cc(Nc3ccc(Nc4ccc5ccccc5c4)cc3)ccc2c1,inactive,–
C1=CC2C3C=CC(C3)C2C1 (centres undefined),inactive,–
COc1cc(Cl)c(OC)cc1N,inactive,–
CC1(C)C2=CCCC(C)(C)[C@]23CC[C@H]1C3,–,20 µM (active)
Cc1cc(CCC(=O)OCCOCCOCCOC(=O)CCc2cc(C)c(O)c(C(C)(C)C)c2)cc(C(C)(C)C)c1O,–,17.8 µM (active)
O=C1OC2(c3ccccc31)c1ccc(O)c(Br)c1Oc1c2ccc(O)c1Br,–,3.97 µM (active)
CS(=O)(=O)c1ccc(C2=C(c3ccccc3)C(=O)OC2)cc1,inactive,–
CN(c1nccc(=O)[nH]1)C1CCN(c2nc3ccccc3n2Cc2ccc(F)cc2)CC1,inactive,–
CS(=O)(=O)OCCCCOS(C)(=O)=O,inactive,–

Structure (SMILES),outcome,AC50
CCCCOC(=O)CCCCCCCC(=O)OCCCC,inactive,–
CC(=O)Nc1ccc(C(=O)CCl)cc1,inactive,–
IC(I)I,inactive,–
Clc1cc(Cl)c(-c2c(Cl)c(Cl)cc(Cl)c2Cl)cc1Cl,inactive,–
CCC(C)c1cc([N+](=O)[O-])cc([N+](=O)[O-])c1OC(=O)OC(C)C (centres undefined),–,13.6 µM (active)
O=C1c2ccccc2C(=O)c2c(O)ccc(O)c21,inactive,–
CCCCCCCCCCCCCCCC(=O)OC/C=C(C)/C=C/C=C(C)/C=C/C1=C(C)CCCC1(C)C,inactive,–
COc1ccc(OC)c(N=Nc2c(O)ccc3ccccc23)c1,inactive,–
c1ccc(Oc2ccccc2)cc1,inactive,–
c1ccc(CCc2ccccc2)cc1,–,27.8 µM (active)
CC(=O)c1c(C)c([N+](=O)[O-])c(C(C)(C)C)c([N+](=O)[O-])c1C,inactive,–
CN(C)C(=S)SC(=S)N(C)C,inactive,–
C=C(C)C(=O)OCCOCCOCCOCCOC(=O)C(=C)C,inactive,–
C=C(C)C(=O)OCCOCCOCCOC(=O)C(=C)C,inactive,–
CC(=O)C1(C)CC2=C(CCCC2(C)C)CC1C (centres undefined),–,12.8 µM (active)
O=C1OC[C@H](Cc2cccc(O)c2)[C@H]1Cc1cccc(O)c1,inactive,–
CN(C)C(=O)Nc1ccc(Oc2ccc(Cl)cc2)cc1,–,3.97 µM (active)
CCCCCC(C=O)=Cc1ccccc1,inactive,–
C=C(C)C(=O)OCC(CC)(COC(=O)C(=C)C)COC(=O)C(=C)C,inactive,–
